High-throughput results deposited in PubChem BioAssay by Broad Institute.
RAD54 branch: inhibitors of human RAD54 branch migration, primary screen, biochemical, fluorescence, single point | 360,000 compounds, 0.14% hits | inhibition, % at 10.4 µM | RAD54 Holliday junction branch migration, FAM/BHQ fluorescence | DNA repair and recombination protein RAD54-like (Homo sapiens), Q92698;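 active = mean normalized replicate activity at least 40 and at least half of replicates scoring 40 or more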;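 note: inhibitors cause a drop in the FAM fluorescence signal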
Target sequence (Q92698 whole entry, looked up): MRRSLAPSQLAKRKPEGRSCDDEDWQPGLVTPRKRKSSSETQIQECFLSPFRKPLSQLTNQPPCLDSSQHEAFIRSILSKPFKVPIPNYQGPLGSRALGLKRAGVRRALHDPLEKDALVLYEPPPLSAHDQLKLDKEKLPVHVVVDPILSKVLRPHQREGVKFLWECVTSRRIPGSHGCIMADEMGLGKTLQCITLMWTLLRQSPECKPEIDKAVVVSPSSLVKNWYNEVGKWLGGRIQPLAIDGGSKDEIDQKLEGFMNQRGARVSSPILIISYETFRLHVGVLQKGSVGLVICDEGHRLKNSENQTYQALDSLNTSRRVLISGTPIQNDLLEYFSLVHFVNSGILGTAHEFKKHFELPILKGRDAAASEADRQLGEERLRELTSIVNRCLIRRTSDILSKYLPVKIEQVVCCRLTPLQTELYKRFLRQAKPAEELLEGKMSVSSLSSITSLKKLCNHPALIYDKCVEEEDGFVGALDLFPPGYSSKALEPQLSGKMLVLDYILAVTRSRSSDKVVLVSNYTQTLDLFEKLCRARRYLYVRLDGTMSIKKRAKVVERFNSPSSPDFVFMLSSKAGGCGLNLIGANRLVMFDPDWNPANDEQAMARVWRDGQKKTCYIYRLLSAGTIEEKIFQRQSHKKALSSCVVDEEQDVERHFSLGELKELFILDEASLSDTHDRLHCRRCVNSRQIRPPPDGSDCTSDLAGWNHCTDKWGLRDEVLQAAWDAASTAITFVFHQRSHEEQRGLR
GSIS activator: GLuc luminescence reporter in INS-1E cells, primary screen for activators of glucose-dependent secretion of insulin; 370,000 compounds, 0.61% hits; activation, % at 16.6 µM; INS-1E GLuc reporter insulin secretion, 2-3 h;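 active = lowest replicate activation of at least 40%, so every replicate reaches that level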
CFTR F508del cor: F508del CFTR correction, initial screen, CFBE line, single point; CFBE cells, YFP halide quenching; stimulated with forskolin plus potentiator P3; % fluorescence drop versus neutral controls; activity (quench increase), % at 7.58 µM; AID 720511, 2013; 350,000 compounds, 0.36% hits;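 active = mean added fluorescence quench of at least 8% versus neutral control, with both replicates also reaching 8%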;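 note: cells transiently co-express mutant CFTR-F508del with the halide-sensitive YFP; corrector assay measuring rescue of mutant channel to the surface after 24 h compound exposure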
RAD52 anneal inh: RAD52 DNA annealing inhibitors, primary screen, biochemical, FRET, single point, set 2; DNA repair protein RAD52 homolog (Homo sapiens), P43351; recombinant RAD52 DNA annealing, FRET fluorescence; inhibition, % at 18.7 µM; 360,000 compounds, 0.46% hits;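 active = every replicate showing at least 50% inhibition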
EWS-Fli inh: EWS/Fli-driven NR0B1 reporter inhibitors, primary screen, A673 cells, NR0B1 luciferase, luminescence, MLPCN library; AID 651661, 2012; viability-normalised; inhibition, % at 12.6 µM; 350,000 compounds, 0.67% hits;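 active = mean inhibition of at least 50% after viability correction, with every replicate also passing that limit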;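 note: firefly luciferase signal divided by Alamar Blue viability fluorescence both relative to DMSO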
LGR2 antag: inhibitors of bursicon-induced LGR2 CRE-luciferase signal, primary screen, cell-based, HEK293, CRE-luciferase reporter, bursicon stimulation; Drosophila bursicon receptor LGR2 (rickets); bursicon-stimulated, 4 h; inhibition, % at 9.99 µM; 380,000 compounds, 0.35% hits;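 active = drop in luminescence signal, shown as inhibition above about 50% in the replicate tests, limit read from the data, passing the limit was not always enough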;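 note: agonist challenge used bursicon conditioned medium at about half maximal strength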
Large screens that a line does not name were inactive. Sampled rows, rich in hits. Any-hit rate of the full collection: about 1.8%.

CCCCS(=O)(=O)N1CCN(S(=O)(=O)c2ccc(Cl)s2)CC1	none (no result: EWS-Fli inh)
CCN(CC)C1=CC2=CC(=C(C#N)C#N)CCC2CC1 (centres undefined)	CFTR F508del cor 40 (no result: RAD54 branch)
C[C@H](CO)N1C[C@H](C)[C@H](CN(C)CC2CCCCC2)OCCCC[C@H](C)Oc2ccc(NS(=O)(=O)c3ccc(Cl)cc3)cc2C1=O	EWS-Fli inh 65 (no result: RAD52 anneal inh)
CCN(CC)c1ccc2cc(-c3nnc(-c4ccncc4)o3)c(=O)oc2c1	none (no result: CFTR F508del cor, RAD52 anneal inh, EWS-Fli inh)
O=C(NCC[C@H]1CC[C@@H](NS(=O)(=O)c2ccc(Cl)cc2)[C@H](CO)O1)c1ccc2c(c1)OCO2	none (no result: EWS-Fli inh)
O=[N+]([O-])c1ccccc1NCCNc1ncc(C(F)(F)F)cc1Cl	none (no result: RAD54 branch, CFTR F508del cor, RAD52 anneal inh, EWS-Fli inh)
C[C@H](CO)N1C[C@H](C)[C@H](CN(C)Cc2cccc(F)c2)Oc2ncc(C#CCc3ccccc3)cc2C1=O	none
NC(=O)c1ccc(-c2noc(-c3cccc(Cl)c3)n2)cc1	none
COc1ccc(NC(=O)CN(C)C(=O)CCCc2c[nH]c3ccccc23)cc1	none (no result: RAD54 branch)
COc1ccc(CN(C)C[C@H]2OCCCC[C@H](C)Oc3ccc(NS(=O)(=O)c4ccc(OC)cc4)cc3C(=O)N([C@H](C)CO)C[C@@H]2C)cc1	EWS-Fli inh 78 (no result: RAD52 anneal inh)
O=C(CCN1C(=O)c2ccccc2C1=O)N1CCN(c2ccccc2)CC1	none (no result: GSIS activator, CFTR F508del cor, RAD52 anneal inh, EWS-Fli inh, LGR2 antag)
Cn1c(-c2ncc(F)cc2F)cc2onc(-c3c(F)cccc3Cl)c2c1=O	none
C/C=C/c1ccc([C@@H]2[C@@H](CO)N(C(=O)COC)[C@H]2CNC(=O)CC)cc1	none
CC(=O)OC1CCC2(C)C(=CCC3C2CCC2(C)C3CC3ON=C(C)C32)C1 (centres undefined)	CFTR F508del cor 11 (no result: GSIS activator)
CCOC(=O)C1C(=O)C=C(c2cccs2)CC1c1ccccc1C (centres undefined)	GSIS activator 49 (no result: RAD54 branch, CFTR F508del cor, RAD52 anneal inh, EWS-Fli inh)
COc1ccc(-c2nc(-c3cccc(C)c3)no2)cc1OC	CFTR F508del cor 10 (no result: LGR2 antag)
NCC(=O)NNC(=O)OCC1c2ccccc2-c2ccccc21	CFTR F508del cor 8.6
Cc1ccc(-c2ccc(C3[C@H]4CNC[C@@H]3N4Cc3cccc(F)c3)cc2)cc1 (some centres undefined)	none (no result: RAD54 branch)
COc1ccc(NC(=O)COc2ccc(C(=O)NC3CCCc4ccccc43)cc2OC)cc1 (centres undefined)	GSIS activator 176 (no result: RAD54 branch, CFTR F508del cor, RAD52 anneal inh, EWS-Fli inh)
CC(=O)c1ccc(N2CCC(C(=O)O)CC2)cc1	none
COc1ccc(C(CCNCc2ccc(F)cc2)c2ccc(F)cc2)cc1 (centres undefined)	LGR2 antag 59 (no result: RAD54 branch, CFTR F508del cor)
COC(=O)c1ccc(CNC(=O)Cn2cnnn2)cc1	none
COC(=O)c1c(-c2cc(C)ccc2C)csc1NC(=O)C1CC=CCC1C(=O)O (centres undefined)	none (no result: RAD54 branch)
Cc1ccc(-c2cc(C(=O)OC3CCOC3=O)c3ccccc3n2)c(C)c1 (centres undefined)	none
C=CCn1c(C)cc(C(=O)CN2NS(=O)(=O)c3ccccc3C2=O)c1C	none (no result: RAD54 branch)
CC(=O)c1ccc(OCCCC(=O)NC2CCCCC2C)cc1 (centres undefined)	none
Cc1cccc(C(=O)NNC(=O)C23CC4CC(CC(C4)C2)C3)c1O	none
Cc1cc(C)c2c(C)nn(-c3ccccc3)c2n1	none (no result: GSIS activator, CFTR F508del cor, RAD52 anneal inh, EWS-Fli inh, LGR2 antag)
COc1ccc(C2=NOC(C(=O)Nc3cccnc3)C2)cc1OC (centres undefined)	GSIS activator 75
CCOC(=O)Nc1cc2c(c(N)n1)N=C(c1ccccc1)CN2	CFTR F508del cor 12.1 (no result: RAD54 branch)
COc1ccc(C(C)(O)c2nc(-c3ccc(F)cc3OC)cs2)cc1 (centres undefined)	EWS-Fli inh 58
Cc1cccc(-c2noc(-c3ccc4c(c3)OCO4)n2)c1	LGR2 antag 66 (no result: RAD54 branch)
CS(=O)(=O)c1cccc(C(=O)OCC(=O)NC(=O)Nc2ccccc2F)c1	none
COc1ccc(CCN=C(N)NS(=O)(=O)c2ccc(C)c(C)c2)cc1OC	GSIS activator 90.5
C[C@@H]1CCCCO[C@@H](CN(C)S(=O)(=O)c2cccs2)[C@H](C)CN([C@@H](C)CO)C(=O)c2cc(NS(=O)(=O)c3cn(C)cn3)ccc2O1	RAD52 anneal inh 83.5
COc1ccc2c(C#CCCO)c(-c3ccc(S(C)(=O)=O)cc3)sc2c1	none (no result: GSIS activator)
CN(C)c1ccc(-c2nc3ccccc3c(=O)[nH]2)cc1	EWS-Fli inh 62, LGR2 antag 66 (no result: RAD54 branch, GSIS activator)
O=S(=O)(NCC1CCCO1)c1ccc(Cl)cc1 (centres undefined)	none
Cc1ccccc1-c1csc(C(C)(O)c2ccccc2)n1 (centres undefined)	none (no result: GSIS activator, LGR2 antag)
O=c1[nH]c2cc(Cl)ccc2n(CCNc2ncc(C(F)(F)F)cc2Cl)c1=O	GSIS activator 72 (no result: RAD54 branch, CFTR F508del cor, RAD52 anneal inh, EWS-Fli inh)
CCCNC(=O)C[C@@H]1C[C@H]2c3cc(NS(=O)(=O)c4ccc(OC)cc4)ccc3O[C@H]2[C@H](CO)O1	none (no result: RAD52 anneal inh)
CC(=O)C(C(c1ccccc1)c1c[nH]c2ccccc12)[N+](=O)[O-] (centres undefined)	EWS-Fli inh 51 (no result: CFTR F508del cor)
COc1ccc2c(c1)[C@H]1[C@H](CO2)[C@H](c2ccccc2)[C@]2(C)C(=O)Nc3cc(C)ccc3C(=O)N12	none (no result: GSIS activator)
COC(=O)c1cccc(-c2noc(-c3ccccc3F)n2)c1	EWS-Fli inh 90
CC(C)OC(=O)c1ccccc1C(=O)c1ccc(N)c([N+](=O)[O-])c1	none (no result: RAD54 branch)
Nc1ccc(-c2ncc(-c3ccccc3)o2)cc1	EWS-Fli inh 64.9
O=C(NC1CCCC1)C(c1ccccc1)n1c(-c2cccs2)nc2ccccc21 (centres undefined)	none (no result: RAD54 branch)
CCCN1C(=O)/C(=C/c2ccc(C)s2)SC1=Nc1ccc(OC)cc1	none (no result: CFTR F508del cor, RAD52 anneal inh, EWS-Fli inh)
COc1cc2c(cc1OC)C(=O)N1[C@H]3c4cc(Cl)ccc4OC[C@@H]3[C@H](c3ccccc3)[C@]1(C)C(=O)N2	EWS-Fli inh 56
COc1ccccc1Nc1c2c(nc3ccccc13)CCC2	CFTR F508del cor 9.8, EWS-Fli inh 61.9
COc1ccc(C(CC(=O)NCC(OC)OC)NS(=O)(=O)c2ccc(Cl)cc2)cc1 (centres undefined)	none (no result: RAD54 branch)
C[C@H]1CCCCO[C@H](CN(C)Cc2ccncc2)[C@@H](C)CN([C@@H](C)CO)C(=O)c2cc(NC(=O)Nc3ccc(C(F)(F)F)cc3)ccc2O1	RAD52 anneal inh 57
O=C(Nc1ccc2c(c1)OCCO2)C1CCCN1C(=O)Nc1ccccc1 (centres undefined)	none
Cc1noc(C)c1COc1cccc(C(=O)NCCc2c[nH]c3ccccc23)c1	EWS-Fli inh 54.7 (no result: RAD54 branch)
